Measured values reported in PubChem BioAssay (EPA / NIEHS).
Records with an inconclusive call do not appear. The source made the active and inactive calls. How the source made its calls, unless noted: active means hit-call score of the fitted dose curve at least 0.9, where 1 is the maximum; inactive means score below 0.9.

Target: Ratio of Nucleoli Translocation and Cytoplasm, AR (gene 367) (UniProt P10275)
Experiment: UPITT_HCI_U2OS_AR_TIF2_Nucleoli_Cytoplasm_Ratio_Agonist: University of Pittsburgh U2OS Androgen Receptor-Transcriptional Intermediary Factor 2 (AR-TIF2) Agonism High Content Imaging Assay for Ratio of Nucleoli Translocation and Cytoplasm (AID 2284000; active means hit-call score of the fitted dose curve at least 0.9, where 1 is the maximum;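 further: hits raise the red nucleolar to cytoplasm ratio above vehicle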)
Method in brief: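 Human osteosarcoma U2OS line, AR-RFP plus TIF2-GFP; compounds 0.195–50 uM final, 0.5% DMSO. Readout: nucleolar/cytoplasmic RFP ratio by HCI, positive direction vs DMSO baseline.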

Chain of Ratio of Nucleoli Translocation and Cytoplasm, AR (gene 367) (P10275 whole entry, looked up): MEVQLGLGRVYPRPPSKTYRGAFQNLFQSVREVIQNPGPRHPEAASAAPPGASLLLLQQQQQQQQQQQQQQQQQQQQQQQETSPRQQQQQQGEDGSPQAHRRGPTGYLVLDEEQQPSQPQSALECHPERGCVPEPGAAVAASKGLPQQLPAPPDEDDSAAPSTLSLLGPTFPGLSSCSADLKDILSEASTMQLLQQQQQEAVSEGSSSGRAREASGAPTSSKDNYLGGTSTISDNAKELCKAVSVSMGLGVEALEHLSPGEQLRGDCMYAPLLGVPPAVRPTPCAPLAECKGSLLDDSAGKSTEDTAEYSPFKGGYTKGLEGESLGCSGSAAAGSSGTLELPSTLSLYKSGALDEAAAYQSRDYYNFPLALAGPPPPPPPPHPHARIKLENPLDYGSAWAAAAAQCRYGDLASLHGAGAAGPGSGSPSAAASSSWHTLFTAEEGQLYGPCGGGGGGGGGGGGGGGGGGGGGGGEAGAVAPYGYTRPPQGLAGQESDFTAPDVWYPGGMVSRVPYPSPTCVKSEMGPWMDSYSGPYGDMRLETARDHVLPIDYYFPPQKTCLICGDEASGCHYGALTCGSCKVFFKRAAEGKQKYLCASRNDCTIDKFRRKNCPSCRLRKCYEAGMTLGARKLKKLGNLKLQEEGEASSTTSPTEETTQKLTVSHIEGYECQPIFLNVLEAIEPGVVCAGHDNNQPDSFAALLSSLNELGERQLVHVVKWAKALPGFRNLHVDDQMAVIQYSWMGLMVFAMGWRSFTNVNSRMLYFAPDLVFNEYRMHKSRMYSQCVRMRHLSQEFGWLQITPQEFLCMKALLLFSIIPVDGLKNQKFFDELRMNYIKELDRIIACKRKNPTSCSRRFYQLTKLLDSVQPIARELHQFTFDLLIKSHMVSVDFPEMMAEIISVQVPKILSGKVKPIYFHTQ

SMILES | outcome | AC50
CC(C=O)Cc1ccc(C(C)(C)C)cc1 (configuration not stated) | inactive | 
CCCCC1CCC(O)CC1 (configuration not stated) | inactive | 
Nc1ccc(N)c2c1C(=O)c1ccccc1C2=O | inactive | 
CCOC(=O)[C@@H](C)Oc1ccc(Oc2nc3ccc(Cl)cc3o2)cc1 | inactive | 
OCc1cccc(Oc2ccccc2)c1 | inactive | 
Cc1ccc(S(=O)(=O)Oc2ccc(N=Nc3ccc(-c4ccc(N=Nc5c(O)ccc6cc(S(=O)(=O)O)cc(S(=O)(=O)O)c56)c(C)c4)cc3C)cc2)cc1 | inactive | 
BrCc1cccc(Oc2ccccc2)c1 | inactive | 
CCc1cc(Cc2cc(CC)cc(C(C)(C)C)c2O)c(O)c(C(C)(C)C)c1 |  | 91.2 µM (active)
CC(=O)C1(C)CC2=C(CCCC2(C)C)CC1C (configuration not stated) | inactive | 
CCCCCCCCC=CCCCCCCCC1=NCCN1CCO |  | 13.7 µM (active)
CCCCCCCCCCCCCC(=O)OCC(O)CO (configuration not stated) | inactive | 
CCCCCCCCSCCO | inactive | 

Test system: not listed separately
Experiment: CCTE_Shafer_MEA_acute_spike_number: CCTE's Neural Acute Assay for Total Number of Spikes, Shafer Lab (AID 2284008);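 on AC50: curve fitted for decrease in spike count so AC50 reflects inhibitors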
Method in brief: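 Using an adaptive detector set to 8x rms noise, spikes were counted in 40-min windows before and after compound addition (0.03-40 uM) to rat cortical networks at 37 C; the well-level change from baseline was analysed relative to DMSO.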

SMILES | outcome | AC50
C=CC(C)(O)CCC=C(C)C (configuration not stated) | inactive | 
Oc1c(Cl)cc(Cl)c(Cl)c1Cc1c(O)c(Cl)cc(Cl)c1Cl |  | 0.266 µM (active)
CC(CN=Cc1ccccc1O)N=Cc1ccccc1O (configuration not stated) | inactive | 
O=C(Nc1ccc2c(O)c(N=Nc3ccc(N=Nc4ccc(S(=O)(=O)O)cc4)cc3)c(S(=O)(=O)O)cc2c1)c1ccccc1 | inactive | 
COCCc1ccc(OCC(O)CNC(C)C)cc1 (configuration not stated) | inactive | 
CCOC(=O)C(C#N)=C(c1ccccc1)c1ccccc1 | inactive | 

Test system: not listed separately
Experiment: CCTE_Shafer_MEA_acute_firing_rate_mean: CCTE's Neural Acute Assay for Mean Firing Rate, Shafer Lab (AID 2284009);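 further: analyzed for loss of signal so actives lower firing rate relative to DMSO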
Method in brief: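 Rat cortical neuron cultures matured to DIV 13 or 15, equilibrated 20 min at 37 C, then recorded 40 min for baseline. Compound (0.03-40 uM) added and a further 40 min recorded; percent change in mean firing rate calculated per well.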

SMILES | outcome | AC50
C=CC(C)(O)CCC=C(C)C (configuration not stated) | inactive | 
Oc1c(Cl)cc(Cl)c(Cl)c1Cc1c(O)c(Cl)cc(Cl)c1Cl |  | 0.266 µM (active)
CC(CN=Cc1ccccc1O)N=Cc1ccccc1O (configuration not stated) | inactive | 
O=C(Nc1ccc2c(O)c(N=Nc3ccc(N=Nc4ccc(S(=O)(=O)O)cc4)cc3)c(S(=O)(=O)O)cc2c1)c1ccccc1 | inactive | 
COCCc1ccc(OCC(O)CNC(C)C)cc1 (configuration not stated) | inactive | 
CCOC(=O)C(C#N)=C(c1ccccc1)c1ccccc1 | inactive | 

Test system: not listed separately
Experiment: CCTE_Harrill_HTTr_Viability_MCF7: CCTE's 6-hour Cell Viability Assessment for the High-Throughput Transcriptomics (HTTr) Platform, in MCF-7 cells cultured in DMEM + 10% fetal bovine serum, Harrill Lab (AID 2284010)
Method in brief: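 Eight-point concentration series, six-hour exposure. Propidium iodide exclusion imaged to assess membrane integrity as a cytotoxicity readout; bidirectional fitting was done with DMSO as negative control and activity baseline.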

SMILES | outcome
CC(C=O)Cc1ccc(C(C)(C)C)cc1 (configuration not stated) | inactive
CCOC(=O)[C@@H](C)Oc1ccc(Oc2nc3ccc(Cl)cc3o2)cc1 | inactive
CC(C)CCCCCCCCCCCCCCC(=O)O | inactive
CC(=O)O[C@@H]1CC2CCC1(C)C2(C)C (some centres not stated) | inactive
C[C@H]1O[C@@H](O[C@H]2[C@@H](O)C[C@H](O[C@H]3[C@@H](O)C[C@H](O[C@H]4CC[C@@]5(C)[C@H](CC[C@@H]6[C@@H]5C[C@@H](O)[C@]5(C)[C@@H](C7=CC(=O)OC7)CC[C@]65O)C4)O[C@@H]3C)O[C@@H]2C)C[C@H](O)[C@@H]1O | inactive
Oc1c(Cl)cc(Cl)c(Cl)c1Cc1c(O)c(Cl)cc(Cl)c1Cl | inactive
CC(CN=Cc1ccccc1O)N=Cc1ccccc1O (configuration not stated) | inactive
N[C@@H](Cc1cc(I)c(Oc2cc(I)c(O)c(I)c2)c(I)c1)C(=O)O | inactive
CC(=O)Nc1ccc(C(=O)CCl)cc1 | inactive
CC(=O)C1(C)CC2=C(CCCC2(C)C)CC1C (configuration not stated) | inactive
Cc1cc(C)nc(NS(=O)(=O)c2ccc(N)cc2)n1 | inactive
C=C1CC[C@H](O)C/C1=C/C=C1\CCC[C@]2(C)[C@@H]([C@H](C)/C=C/[C@H](C)C(C)C)CC[C@@H]12 | inactive
CCc1ccc(O)cc1 | inactive

Test system: not listed separately
Experiment: CCTE_Harrill_HTTr_Apoptosis_MCF7: CCTE's 6-hour Apoptosis Assessment for the High-Throughput Transcriptomics (HTTr) Platform, in MCF-7 cells cultured in DMEM + 10% fetal bovine serum, Harrill Lab (AID 2284011)
Method in brief: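 Apoptosis in MCF-7 cells grown in DMEM with 10% fetal bovine serum was scored after a six hour exposure by high content imaging of caspase-3/7 activation (CellEvent Caspase 3/7 Green), with DMSO serving as negative control and baseline.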

SMILES | outcome
CC1CCC(C(C)C)C(O)C1 (configuration not stated) | inactive
CC(C)CCCCCCCCCCCCCCC(=O)O | inactive
OCc1cccc(Oc2ccccc2)c1 | inactive
Oc1c(Cl)cc(Cl)c(Cl)c1Cc1c(O)c(Cl)cc(Cl)c1Cl | inactive
N[C@@H](Cc1cc(I)c(Oc2cc(I)c(O)c(I)c2)c(I)c1)C(=O)O | inactive
C[C@H](CCC(=O)NCC(=O)O)[C@H]1CC[C@H]2[C@@H]3[C@H](O)C[C@@H]4C[C@H](O)CC[C@]4(C)[C@H]3C[C@H](O)[C@]12C | inactive
C=C1CC[C@H](O)C/C1=C/C=C1\CCC[C@]2(C)[C@@H]([C@H](C)/C=C/[C@H](C)C(C)C)CC[C@@H]12 | inactive
COCCc1ccc(OCC(O)CNC(C)C)cc1 (configuration not stated) | inactive

Test system: not listed separately
Experiment: CCTE_Harrill_HTTr_CellCount_MCF7: CCTE's Cell Proliferation Assessment for the High-Throughput Transcriptomics (HTTr) Platform, Harrill Lab (AID 2284012; active means hit-call score of the fitted dose curve at least 0.9, where 1 is the maximum;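 further: count of Hoechst-stained nuclei per well by high-content imaging in MCF-7 cells; cells exposed to compound for six hours; intended direction is loss of nuclei count meaning fewer cells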)
Method in brief: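 For this full-screen endpoint, MCF-7 cultures received eight compound dilutions for six hours. Well nuclei counts from Hoechst imaging were analyzed relative to DMSO.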

SMILES | outcome
CC(C=O)Cc1ccc(C(C)(C)C)cc1 (configuration not stated) | inactive
CC(C)CCCCCCCCCCCCCCC(=O)O | inactive
CC(CN=Cc1ccccc1O)N=Cc1ccccc1O (configuration not stated) | inactive
N[C@@H](Cc1cc(I)c(Oc2cc(I)c(O)c(I)c2)c(I)c1)C(=O)O | inactive
CC(=O)C1(C)CC2=C(CCCC2(C)C)CC1C (configuration not stated) | inactive

Test system: not listed separately
Experiment: CCTE_Shafer_MEA_acute_burst_number: CCTE's Neural Acute Assay for Single-Electrode Bursts, Shafer Lab (AID 2284013)
Method in brief: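 Percent change in single-electrode burst number per well, from 40-min recordings taken before and after adding compound (0.03-40 uM) to primary rat cortical neurons on MEA plates at DIV 13 or 15, 37 C.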

SMILES | outcome
C=CC(C)(O)CCC=C(C)C (configuration not stated) | inactive
Oc1c(Cl)cc(Cl)c(Cl)c1Cc1c(O)c(Cl)cc(Cl)c1Cl | inactive
CC(CN=Cc1ccccc1O)N=Cc1ccccc1O (configuration not stated) | inactive
O=C(Nc1ccc2c(O)c(N=Nc3ccc(N=Nc4ccc(S(=O)(=O)O)cc4)cc3)c(S(=O)(=O)O)cc2c1)c1ccccc1 | inactive
COCCc1ccc(OCC(O)CNC(C)C)cc1 (configuration not stated) | inactive
CCOC(=O)C(C#N)=C(c1ccccc1)c1ccccc1 | inactive

Test system: not listed separately
Experiment: CCTE_Shafer_MEA_acute_per_burst_spike_number_mean: CCTE's Neural Acute Assay for Average Number of Spikes Per Burst, Shafer Lab (AID 2284015);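 further: hits are decreases in mean spikes per burst versus baseline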
Method in brief: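 We recorded spontaneous network firing of rat cortical neurons for 40 min before and 40 min during exposure to compound at 0.03-40 uM, at 37 C. Spikes were detected adaptively at 8x rms noise, and the change in average spikes per burst was fitted against DMSO.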

SMILES | outcome | AC50
C=CC(C)(O)CCC=C(C)C (configuration not stated) | inactive | 
Oc1c(Cl)cc(Cl)c(Cl)c1Cc1c(O)c(Cl)cc(Cl)c1Cl |  | 0.155 µM (active)
CC(CN=Cc1ccccc1O)N=Cc1ccccc1O (configuration not stated) |  | 15 µM (active)
O=C(Nc1ccc2c(O)c(N=Nc3ccc(N=Nc4ccc(S(=O)(=O)O)cc4)cc3)c(S(=O)(=O)O)cc2c1)c1ccccc1 | inactive | 
COCCc1ccc(OCC(O)CNC(C)C)cc1 (configuration not stated) | inactive | 
CCOC(=O)C(C#N)=C(c1ccccc1)c1ccccc1 | inactive | 
